# Assay results published in PubChem BioAssay (EPA / NIEHS).
# Activity calls are given as the source filed them. How the source made its calls: active means hit-call score of the fitted dose curve at least 0.9, where 1 is the maximum; inactive means score below 0.9.
# Test: APR_HepG2_MitoMembPot_72hr: Apredica 72-hour HepG2 Assay for Mitochondrial Membrane Potential (AID 2282917)
# Details: imaging, actives raise or lower the signal
# Protocol: APR_HepG2_72hr is a cell-based, multiplexed-readout assay that uses HepG2, a human liver cell line, with measurements taken at 72 hours after chemical dosing in a 384-well plate.APR_HepG2_MitoMembPot_72hr is one of 10 assay component(s) measured or calculated from the APR_HepG2_72hr assay. It is designed to make measurements of dye binding, a form of membrane potential reporter, as detected with fluorescence intensity signals by HCS Fluorescent Imaging technology.Data from the assay component APR_HepG2_MitoMembPot_72hr was analyzed into 1 assay endpoint. This assay endpoint, APR_HepG2_MitoMembPot_72hr, was analyzed with bidirectional fitting relative to DMSO as the negative control and baseline of activity. Using a type of membrane potential reporter, gain or loss-of-signal activity can be used to understand changes in the signaling. Furthermore, this assay endpoint can be referred to as a primary readout, because this assay has produced multiple assay endpoints where this one serves a signaling function. To generalize the intended target to other relatable targets, this assay endpoint is annotated to the cell morphology intended target family, where the subfamily is organelle conformation.
# Cells were treated with dimethyl sulfoxide (DMSO) as a solvent control at a final concentration of 0.5% v/v or with compounds in DMSO with a resulting final DMSO concentration of 0.5% v/v. Compound treatment was done at concentrations of 0.39, 0.78, 1.56, 3.12, 6.24, 12.5, 25, 50, 100, and 200 uM in duplicate on each plate. Cells were treated with compounds for 1, 24, or 72 hr. Carbonyl […] m-chloro-phenylhydrazone (CCCP) and taxol were used as positive controls for mitochondrial function and cytoskeletal stability, respectively; DMSO served as the negative control for this experiment. Cells were fixed by the direct addition of 50 uL formaldehyde in Hank's Balanced Salt Solution (HBSS) to a final concentration of 3.7%. After incubation in the fixation medium for 30 min at room temperature (293-298 K), cells were rinsed twice with HBSS and treated with cell permeabilization buffer (16 uL of 0.5% Triton X-100) for 10 min at room temperature (293-298 K) before labeling. For mitochondrial membrane potential and mitochondrial measurements, pre-fixed cells were incubated with 50 uL of MitoTracker Red CMXRos (Invitrogen) at a concentration of 250 nM for 30 min before fixation. In the remaining cases, post-fixed cells were labeled by incubation with a multiplexed mixture of primary antibodies in HBSS for 60 min at room temperature (293-298 K) to detect immunoreactivity of c-Jun (1:500), phospho-histone H3 (1:100), phospho-histone H2A.x (1:200), p53 (1:400), alpha-tubulin (1:200) and Hoechst 33342 (2 ug/mL). Cells were labeled for multiplexed imaging on two separate plates: a) Hoechst 33342, MitoTracker Red, phospho-histone H3, and alpha-tubulin, and b) Hoechst 33342, phospho-histone H2A.x, and c-Jun. A final rinse with HBSS (50 uL) was performed before analysis. The primary and secondary antibodies for the proteins were phospho-histone H3 (rabbit anti-phospho-histone H3 and FITC-donkey anti-rabbit IgG), phospho-histone H2A.x (mouse anti-phospho-histone H2A.x and FITC-donkey anti-mouse IgG), c-Jun (rabbit anti-phospho-c-Jun and Cy3-donkey anti-rabbit IgG), p53 (sheep anti-p53 and Cy5-donkey anti-sheep IgG), alpha-tubulin (mouse anti-alpha-tubulin and Cy5-donkey anti-mouse IgG). These antibodies are available as the CellCiphr HepG2 assay kit (Millipore).Digital images of each well were captured using a Cellomics ArrayScan VTI (Thermo Scientific Cellomics) (0.8 NA objective, 0.63x optical coupler, and XF-93 filter set) at 20x magnification. The images were acquired using the autofocus feature of the ArrayScan instrument, which entails the following steps. First, the camera focuses on channel 1 (Hoechst 33342), where nuclei are identified. Second, a Z offset of 1 um is used for capturing mitochondria (MitoTracker Red). […]
SMILES,outcome,AC50
CC1(C)C(C=C(Cl)Cl)C1C(=O)OC(C#N)c1cccc(Oc2ccccc2)c1 (stereo not given),inactive,
CC(C)NC(=O)N1CC(=O)N(c2cc(Cl)cc(Cl)c2)C1=O,inactive,
CC(C)=CC1C(C(=O)OCc2coc(Cc3ccccc3)c2)C1(C)C (stereo not given),,159 µM (active)
Cc1nc(N(C)C)nc(OC(=O)N(C)C)c1C,inactive,
CCN(CC)C(=O)C(C)Oc1cccc2ccccc12 (stereo not given),inactive,
N#CN=C1SCCN1Cc1ccc(Cl)nc1,inactive,
N#Cc1c(Cl)cccc1Cl,inactive,
CCNP(=S)(OC)O/C(C)=C/C(=O)OC(C)C (stereo not given),inactive,
CC(C)N1C(=O)c2ccccc2NS1(=O)=O,inactive,
Clc1nc(Cl)nc(Nc2ccccc2Cl)n1,inactive,
CC1(C)CON(Cc2ccccc2Cl)C1=O,inactive,
Nc1c(Cl)c(F)nc(OCC(=O)O)c1Cl,inactive,
CCCCOCN(C(=O)CCl)c1c(CC)cccc1CC,,33.2 µM (active)
Nc1cnn(-c2ccccc2)c(=O)c1Cl,inactive,
COCC(C)N(C(=O)CCl)c1c(C)csc1C (stereo not given),inactive,
C=CCOC(=O)C(C)(C)OC(=O)c1cc(-n2c(=O)cc(C(F)(F)F)n(C)c2=O)ccc1Cl,,65.2 µM (active)
CS(=O)(=O)c1cc(C(F)(F)F)ccc1C(=O)c1cnoc1C1CC1,inactive,
CO/N=C(/C1=NOCCO1)c1ccccc1Oc1ncnc(Oc2ccccc2Cl)c1F,,12.7 µM (active)
COC(=O)N(C(=O)N1CO[C@@]2(C(=O)OC)Cc3cc(Cl)ccc3C2=N1)c1ccc(OC(F)(F)F)cc1,inactive,
CN/C(=N\[N+](=O)[O-])NCc1cnc(Cl)s1,inactive,

SMILES,outcome,AC50
CCOP(=S)(OCC)Oc1nc(Cl)n(C(C)C)n1,inactive,
N#Cc1c[nH]cc1-c1cccc2c1OC(F)(F)O2,inactive,
COc1cc(OC)nc(NC(=O)NS(=O)(=O)c2ncccc2OCC(F)(F)F)n1,inactive,
CNC(=O)N(C)c1nnc(C(C)(C)C)s1,inactive,
CC(C)N1C(=O)N(c2ccccc2)CSC1=NC(C)(C)C,inactive,
CC(C)Oc1cccc(NC(=O)c2ccccc2C(F)(F)F)c1,inactive,
Cc1cc(C)nc(Nc2ccccc2)n1,inactive,
Cc1c(COC(=O)[C@@H]2[C@H](/C=C(\Cl)C(F)(F)F)C2(C)C)cccc1-c1ccccc1,inactive,
CCCC(=NOCC)C1=C(O)CC(CC(C)SCC)CC1=O (stereo not given),inactive,
C=C(C)CN(CC)c1c([N+](=O)[O-])cc(C(F)(F)F)cc1[N+](=O)[O-],inactive,
CSC(=O)c1c(C(F)F)nc(C(F)(F)F)c(C(=O)SC)c1CC(C)C,inactive,
CCOc1cc(C(C)(C)C)ccc1C1COC(c2c(F)cccc2F)=N1 (stereo not given),inactive,
Cn1c(-c2ccccc2)cc(-c2ccccc2)[n+]1C,inactive,
CCN(CC)c1nc(C)cc(OP(=S)(OC)OC)n1,inactive,
CC(C)Nc1nc(Cl)nc(NC(C)C)n1,inactive,
O=c1n(Cl)c(=O)n(Cl)c(=O)n1Cl,inactive,
Cc1ccc(N=CN(C)C=Nc2ccc(C)cc2C)c(C)c1,inactive,
COC(=O)NC(=S)Nc1ccccc1NC(=S)NC(=O)OC,inactive,
COC(=O)NS(=O)(=O)c1ccc(N)cc1,inactive,
OC(c1ccc(Cl)cc1)(c1ccc(Cl)cc1)C(Cl)(Cl)Cl,inactive,
